Results: ChEMBL document CHEMBL3433997, “St. Jude Leishmania screening dataset” (2016)
“And” between values parts separate entries of the source, which are not always exact repeats. Equal entries are not always repeated.

Legend:
Assay type in all cases: functional
[1] = biological target: Solute carrier family 2, facilitated glucose transporter member 1 (Homo sapiens) (UniProt P11166); experiment: ST_JUDE_LEISH: Cytotoxicity at 2uM final concentration against transgenic Leishmania Mexicana promastigotes LmGLUT1 that are glucose transport deficient and complemented with the human glucose transporter GLUT1. Activity is measured by DNA content using SYBR green in vitro
Chain of Solute carrier family 2, facilitated glucose transporter member 1 (Homo sapiens) (P11166 whole entry): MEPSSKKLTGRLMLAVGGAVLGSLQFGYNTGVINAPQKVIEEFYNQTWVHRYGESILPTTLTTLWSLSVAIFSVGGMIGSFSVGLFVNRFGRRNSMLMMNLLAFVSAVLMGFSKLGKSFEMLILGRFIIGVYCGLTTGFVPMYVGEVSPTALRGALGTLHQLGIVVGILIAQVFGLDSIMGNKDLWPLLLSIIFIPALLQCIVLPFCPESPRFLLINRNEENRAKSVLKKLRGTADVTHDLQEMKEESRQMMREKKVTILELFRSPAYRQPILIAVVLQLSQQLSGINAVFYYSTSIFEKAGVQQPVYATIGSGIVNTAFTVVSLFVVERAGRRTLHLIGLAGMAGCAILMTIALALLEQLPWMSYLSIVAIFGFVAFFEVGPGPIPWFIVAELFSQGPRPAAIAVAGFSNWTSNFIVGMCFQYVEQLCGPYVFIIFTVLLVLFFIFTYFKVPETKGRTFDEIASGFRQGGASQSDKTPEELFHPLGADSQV

[2] = biological target: Hexose transporter 1 (Plasmodium falciparum) (UniProt O97467); experiment: ST_JUDE_LEISH: Cytotoxicity at 2uM final concentration against transgenic Leishmania Mexicana promastigotes LmPfHT that are glucose transport deficient and complemented with the Plasmodium falciparum hexose transporter. Activity is measured by DNA content using SYBR green in vitro
[3] = biological target: Glucose transporter (Leishmania mexicana) (UniProt O61059); experiment: ST_JUDE_LEISH: Cytotoxicity at 2uM final concentration against transgenic Leishmania Mexicana promastigotes LmGT2 that are glucose transport deficient and complemented with the L. Mexicana glucose transporter 2. Activity is measured by DNA content using SYBR green in vitro

Row | SMILES | inhibition [1] | inhibition [2] | inhibition [3]
1 | COc1ccc2c(=NN=Cc3ccccc3)cc(C)[nH]c2c1 | 12.1% | 11.5% | 8.31%
2 | CCCCCC(C)c1cc(O)c2c(c1)OC(C)(C)C=C2C1=CCN(Cc2ccccc2)CC1 (stereo unspecified) | 3.67% | 3.53% | 3.47%
3 | Cc1cccc(-c2nn(-c3ccccc3)c3[nH]c(=O)c(CN4CCSCC4)cc23)c1 | -2.69% | -2.03% | 1.18%
4 | COc1ccc(CNC2Cc3ccccc3C2)cc1-c1cccc(S(=O)(=O)NCCN2CCCC2)c1 | 4.54% | 1.69% | 3.08%
5 | N=C(N)NN=Cc1c2ccccc2c(Cl)c2ccc(Cl)cc12 | 107% | 106% | 104%
6 | CCOc1cc2ncnc(Nc3ccc(OCc4ccccc4F)c(Cl)c3)c2cc1OCC | -0.1% | 2.22% | 0.76%
7 | Cc1cc(NC(=O)c2cccs2)ccc1OC1CCN(Cc2ccc(C#N)cc2)C1 (stereo unspecified) | 2.86% | 4.23% | 3.26%
8 | O=C(NC1CC1)c1cnc(N2CCC(Oc3ccc(Cl)cc3)CC2)c(Cl)c1 | 5.36% | 2.7% | 0.49%
9 | COc1c(CN2CCCC2)cccc1-c1cc2c(-c3ccc(C(=O)O)c(C(C)C)c3)ccnc2[nH]1 | 3% | 2.05% | 2.09%
10 | FC(F)(F)c1ccc2c(C=Cc3ccncc3)c[nH]c2c1 | 3.67% | 3.37% | 4.76%
11 | COc1ccc(-c2cnc3[nH]cc(-c4ccc(C(=O)O)cc4)c3c2)cn1 | -1.03% | 5.94% | 0.18%
12 | CCOc1ccccc1N1CCN(CCCNC(=O)/C(=C/C=C/c2cc3cc(Cl)c(Cl)cc3[nH]2)OC)CC1 | 1.44% | -0.07% | 1.24%
13 | CCCN(Cc1nnc(-c2cccs2)o1)C(=O)CSc1nnnn1-c1ccc(C)c(C)c1 | 12.1% | 11.8% | 9.19%
14 | Cc1cccc2nc(-c3cccc(-c4cccc(CN5CCN(c6ccncc6)CC5)c4)c3)[nH]c12 | 1.34% | 0.76% | 0.37%
15 | O=C(Nc1ccc(Cl)cc1)OCCn1nnnc1C(c1ccc(Cl)cc1)N1CCOCC1 (stereo unspecified) | 2.79% | 0.7% | 2.38%
16 | COc1cc(F)c2ncc(Cl)c(C(O)CN3CCC(NC(=O)c4ccc5c(c4)NC(=O)CS5)CC3)c2c1 (stereo unspecified) | 8.37% | 7.69% | 4.11%
17 | CCOc1c(Cl)cc(Cl)cc1CNCCCNc1nc2ccccc2[nH]1 | 1.3% | 6.95% | 4.33%
18 | C=Cc1sc(CNCCCNc2cc(=O)c3ccccc3[nH]2)c(C)c1Br | 0.34% | 0.27% | -0.58%
19 | COc1ccc2ncc(F)c(CCN3CCC(NCc4cnc5c(c4)NC(=O)CS5)CC3)c2c1 | 1.52% | 2.49% | 2.03%

Row | SMILES | inhibition [1] | inhibition [2] | inhibition [3]
20 | N#CC1(c2ccccc2)CCN(c2nc(NCCCN3CCCC3=O)nc(N3CCCC4CCCCC43)n2)CC1 (stereo unspecified) | 2.11% | 2.3% | -0.55%
21 | O=C(NCCc1ccccc1F)c1ccc(N2CCN(c3ccncc3)CC2)cn1 | 10.3% | 9.09% | 8.65%
22 | COc1cccc2c(NCCNc3ccnc4c(OC)cccc34)ccnc12 | 6.77% | 6.99% | 7.99%
23 | CCCc1cc(Cc2cnc(N)nc2N)cc(CCC)c1OCCCCCC(=O)OCC | 4.7% | 2.93% | 2.52%
24 | CCOc1ccc2c(=NN=Cc3cccc(Cl)c3)cc(C)[nH]c2c1 | 8.03% | 6.27% | 16%
25 | N#Cc1cccc(C(=O)Nc2cccc(-c3ccc(C(=O)NCCCN4CCOCC4)cc3)c2)c1 | 6.85% | 5.61% | 5.11%
26 | Brc1cc(Br)c2c(c1)C(NCCCNc1nc3ncccc3[nH]1)CCN2 (stereo unspecified) | 68% | 78.5% | 73.5%
27 | CC(CCCCC(=O)Nc1ccc(C(F)(F)F)cc1)NCC(O)c1cccc(Cl)c1 (stereo unspecified) | 1.04% | -0.95% | 1.56%
28 | CS(=O)(=O)CCNCc1nc(-c2ccc3c(=O)[nH]cnc3c2)cs1 | 18.2% | 48% | 31.5%
29 | CCc1cn2c3c(cc(C(=O)N[C@@H](Cc4cccc(F)c4)[C@H](O)CNC4CCCCC4)cc13)N(C)S(=O)(=O)CC2 | -0.36% | -1.06% | -0.81%
30 | Cc1cccc2nc(-c3ccc(-c4ccc(NC(=O)NCc5cccc(F)c5)cc4)s3)[nH]c12 | 7.99% | 9.74% | 5.43%
31 | CCCC(C)Nc1nc(C)cc(N[C@@H](Cc2ccccc2)C(=O)NCc2ccc(C)cc2)n1 (stereo partly specified) | 9.97% | 9.09% | 4.86%
32 | N#Cc1c(-c2ccccc2)cn2c1[nH]c(=O)c1ccccc12 | -1.7% | 2.37% | 1.89%
33 | COCCN1CCC(C(=O)NCC(C)(C)c2nc(-c3ccc(Br)c(O)c3)c(-c3ccncc3)[nH]2)CC1 | 7.2% | 8.02% | 7.22%
34 | c1ccc(CN2CCN(c3cc(-c4cncc(-c5ccccc5)c4)nc(-c4ccccc4)n3)CC2)cc1 | 1.99% | 2.26% | 1.99%
35 | CCOc1ccc2c(=NN=Cc3cccc(F)c3)cc(C)[nH]c2c1 | 6% | 1.08% | 2.7%
36 | Cn1nc(-c2ccc(NC(=O)Nc3ccc4ccccc4c3)c(F)c2)c2cnc(NCCN3CCOCC3)nc21 | 5.52% | 4.79% | 1.17%
37 | Oc1cccc(-c2nc3cc(C4=NC5CCCCC5N4)ccc3[nH]2)c1 (stereo unspecified) | 3.58% and 0.07% | 3.97% and -1.13% | 2.39% and 0.63%
